Measured values as given in PubChem BioAssay (Tox21).
Results filed as inconclusive are left out. Activity calls are given as the source filed them. Calls follow the shape of the dose curve; as a rule, active = well fitted cell-killing curve with a large enough effect in the repeat runs; inconclusive = weak or mixed curves, or effect the other way; inactive = no such curve, though single readings can be large or run the other way.

assay: qHTS assay to identify small molecule agonists of the RXR signaling pathway - cell viability counter screen (AID 1159529); conditions: RXR-alpha-bla HEK293T viability, CellTiter-Glo, 16 h; series mostly up to 76.8 µM; activity change, negative = cytotoxicity: at the top concentration; also: nearly all actives have a fitted effect of over 50% in size;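 as to activity change, negative = cytotoxicity: HEK 293T cells carrying an RXR-alpha UAS beta-lactamase reporter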
Procedure, shortened: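 RXR-alpha-UAS-bla HEK 293T cells in medium with 2% charcoal-stripped FBS were preincubated 5 hr, then exposed to compounds for 16 hr at 37 C. Viability was read as CellTiter-Glo luminescence after 30 min at room temperature.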
% is scaled to controls: 0 for no effect and ±100 for the full control effect; potency is read from the fitted curve at half-maximal effect.

Row | SMILES | activity change, negative = cytotoxicity | Potency
1 | O=C(/C=C/c1ccccc1)OCCc1ccccc1 | -17.6% (inactive) | –
2 | O=C1c2ccccc2C(=O)N1CCc1noc(-c2ccc(CN3CCCCCC3)s2)n1 | -4.23% (inactive) | –
3 | CCCCCCCCCI | -5.18% (inactive) | –
4 | CN1C(=O)c2ccccc2C1=O | 5.69% (inactive) | –
5 | Cc1cccc(O)c1N | 1.08% (inactive) | –
6 | CCc1ccccc1 | -3.7% (inactive) | –
7 | CC1(C)[C@H](C(=O)O)N2C(=O)C[C@H]2S1(=O)=O | 5.78% [at 35.3 µM] (inactive) | –
8 | O=C1c2ccccc2C(=O)C1c1ccc(Br)cc1 | -15.7% [at 35.3 µM] (inactive) | –
9 | CN1CCCN=C1COC(=O)C(O)(c1ccccc1)C1CCCCC1 (configuration not stated) | 2.38% [at 35.3 µM] (inactive) | –
10 | CC1CC(OC(=O)C(O)c2ccccc2)CC(C)(C)N1C (configuration not stated) | 5.64% [at 35.3 µM] (inactive) | –
11 | CN1CCCC(n2nc(Cc3ccc(Cl)cc3)c3ccccc3c2=O)CC1 (configuration not stated) | – | 5.35 µM (active)
12 | CC(C)=CCC1C(=O)N(c2ccccc2)N(c2ccccc2)C1=O | -22.1% [at 35.3 µM] (inactive) | –
13 | Cc1ccc(CO)cc1 | -0.158% (inactive) | –
14 | O=C(O)c1cccc(-c2noc(-c3ccccc3F)n2)c1 | -22.5% [at 35.3 µM] (inactive) | –
15 | O=C(CCc1ccc(O)cc1)c1c(O)cc(O)cc1O | -1.43% (inactive) | –
16 | COc1cc(N)c(Cl)cc1C(=O)NC1CCN(CCCOc2ccc(F)cc2)CC1OC (configuration not stated) | 2.41% [at 35.3 µM] (inactive) | –
17 | c1ccc(C[n+]2cccc3ccccc32)cc1 | -5.4% (inactive) | –
18 | CCC(C)(C)OC | – | 48.8 µM (active)
19 | COc1ccccc1Oc1c(NS(=O)(=O)c2ccc(C(C)(C)C)cc2)nc(-c2ncccn2)nc1OCCO | -14.7% [at 35.3 µM] (inactive) | –
20 | O=C(O)CCc1nc(-c2ccccc2)c(-c2ccccc2)o1 | -3.66% [at 35.3 µM] (inactive) | –
21 | c1cc(N(CC2CO2)CC2CO2)ccc1Cc1ccc(N(CC2CO2)CC2CO2)cc1 (configuration not stated) | -14.9% (inactive) | –
22 | COc1ccccc1N1CCN(CC(O)COc2cccc3ccccc23)CC1 (configuration not stated) | – | 12 µM (active)
